The values below come from the supplement of paper PMC10811239.

Structures are written as SMILES.

In this test the test system is LEGO organoid PTN (PTEN-/-; TP53-/-; NF1-/-). Briefly: bioluminescence (viable cell) signal fold change after vs before treatment, normalised to DMSO (ratio); higher = more tumour cell growth / less inhibition. Conditions: 10 µM; treatment time 6 days. As to the method: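 Luc2-labelled iPSC-derived glioblastoma-like organoids (LEGOs, genotypes PT = PTEN-/-;TP53-/-, PTCC = plus CDKN2A/B-/-, PTN = plus NF1-/-) were treated with 10 uM drug for 6 days (applied every other day) at 37 C. Bioluminescence imaging was done before treatment and 2 days after the last dose. BLI signals were normalised to the DMSO control on the same day and then to the pre-treatment signal (N=3).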
With `O=NN(CCCl)C(=O)NC1CCCCC1` [Lomustine], the bioluminescence is 1.92. The same measure for `COCCOC(=O)C1=C(C)NC(C)=C(C(=O)OC(C)C)C1c1cccc([N+](=O)[O-])c1` (stereo unspecified) [Nimodipine]: 1.19; for `O.O.O.O.[Li][O]C(=O)CC(O)(CC(=O)[O][Li])C(=O)[O][Li]` [Lithium citrate tetrahydrate]: 1.25; for `CO/N=C(\C(=O)N[C@@H]1C(=O)N2C(C(=O)[O-])=C(C[N+]3(C)CCCC3)CS[C@H]12)c1csc(N)n1.Cl.Cl.O` [Cefepime Dihydrochloride Monohydrate]: 1.59. Turning to `Cc1cccc(C)c1OCC(=O)N[C@@H](Cc1ccccc1)[C@@H](O)C[C@H](Cc1ccccc1)NC(=O)[C@H](C(C)C)N1CCCNC1=O` [Lopinavir], the bioluminescence is 0.66.

On to `C#Cc1cccc(Nc2ncnc3cc(OCCOC)c(OCCOC)cc23)c1.Cl` [Erlotinib hydrochloride], for which the bioluminescence turned out to be 2.02.
